In the supplement of paper PMC9897528:

Tested on: Scedosporium aurantiacum CBS 136046
Experiment: growth inhibition relative to DMSO control (OD600); higher = more antifungal activity, active = 80 or more; extreme values may be limits of the assay
Conditions: 5 µM; 72 h; 37 °C
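Note: conidia screened in RPMI 1640 medium under 5% CO2, growth read by spectrophotometer, medium with 0.5% DMSO serving as the untreated reference.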

Growth inhibition, inactive:
Cc1c(N)cccc1Cn1ccc(OCCc2cccs2)cc1=O 2.23%
COCCn1cnc2c(O)nc(Nc3ccccc3)nc21 5.59%
CCCNc1ccc(S(=O)(=O)Nc2cc(C)on2)cc1 0.262%
CCc1cc(O)c(Oc2cccnc2N)cc1F 12.4%
O=C(c1nc2c(C(F)(F)F)cc(C3CC3)cn2c1Cl)N1CCN([C@H]2CC[C@H](O)CC2)C(=O)C1 4.91%
COc1cc(Cc2cnc(N)nc2N)c2c(c1OC)OC(C1CC1)C=C2 (centres undefined) 2.07%
CCN(CC)CCCC(C)Nc1ccnc2cc(Cl)ccc12 (centres undefined) 21.6%
CC(C)Oc1ccc(-c2nc(-c3cccc4c3CC[C@@H]4NCCO)no2)cc1C#N 25.4%
C[C@H]1[C@@H](c2cccc(C(F)(F)F)c2)OC(=O)N1C(=O)NCc1cncc2ccccc12 11.5%
Cc1c(OCC(F)(F)F)ccnc1C[S+]([O-])c1nc2ccccc2[nH]1 (centres undefined) 39.8%
CN1CCN(Cc2ccc(-c3cnc4[nH]cc(-c5ccc6[nH]ccc6c5)c4c3)cc2)CC1 54.5%
[N-]=[N+]=N[C@H]1C[C@H](n2ccc(=O)[nH]c2=O)O[C@@H]1CO 11.7%
Nc1nc(-c2ccccc2)nc2[nH]nc(Nc3ccc(C(F)(F)F)cc3)c12 16.5%
C=CCN(C(=O)OCc1ccc([N+](=O)[O-])cc1)C1CCN(CC[C@](C)(CN(C)S(=O)(=O)c2ccccc2)c2ccccc2)CC1 34.9%
